Source: PubChem BioAssay
Rows were chosen to be rich in hits. Some 11% of all compounds tested hit in one or more screens of this group.
NPR1 antag: antagonists of human natriuretic peptide receptor Npr1. HEK293 hNpr1 GloSensor cGMP, ANP-stimulated luminescence. P16066. AID 1347048. Potency, µM (top dose mostly 46.3 µM), hits mostly inhibitors. 76,000 compounds, 1.6% hits; calls by dose curve; further: nearly all actives have a fitted effect of over 60% in size
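HEK293 cells stably expressing human Npr1 and cGMP GloSensor pGS-40F, loaded 2 h with 2% GloSensor reagent, given compound 30 min at room temperature. Luminescence read before and 20 min after 0.1 nM hNppA.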
NIH3T3 tox: cytotoxic compounds in NIH 3T3 cells. NIH 3T3 viability, CellTiter-Glo ATP luminescence, 48-72 h. 94,000 compounds, 4.3% hits. Potency, µM (doses to about 96.7 µM), most hits filed as inhibitors. AID 1345082; further: nearly all actives have a fitted effect of over 55% in size
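First NIH 3T3 cells are plated at 400 cells/well; next compound is pinned in; then plates incubate 48 or 72 hr at 37 °C; finally CellTiter-Glo is added and luminescence read after 10 min.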
FLuc inh: blocks purified firefly luciferase enzyme activity; purified P. pyralis luciferase, luminescence, biochemical; Potency, µM (series often up to 115 µM), most hits filed as inhibitors; P08659; 76,000 compounds, 2.5% hits; AID 1347043; further: nearly all actives have a fitted effect of over 65% in size
Target sequence (P08659 whole entry, looked up): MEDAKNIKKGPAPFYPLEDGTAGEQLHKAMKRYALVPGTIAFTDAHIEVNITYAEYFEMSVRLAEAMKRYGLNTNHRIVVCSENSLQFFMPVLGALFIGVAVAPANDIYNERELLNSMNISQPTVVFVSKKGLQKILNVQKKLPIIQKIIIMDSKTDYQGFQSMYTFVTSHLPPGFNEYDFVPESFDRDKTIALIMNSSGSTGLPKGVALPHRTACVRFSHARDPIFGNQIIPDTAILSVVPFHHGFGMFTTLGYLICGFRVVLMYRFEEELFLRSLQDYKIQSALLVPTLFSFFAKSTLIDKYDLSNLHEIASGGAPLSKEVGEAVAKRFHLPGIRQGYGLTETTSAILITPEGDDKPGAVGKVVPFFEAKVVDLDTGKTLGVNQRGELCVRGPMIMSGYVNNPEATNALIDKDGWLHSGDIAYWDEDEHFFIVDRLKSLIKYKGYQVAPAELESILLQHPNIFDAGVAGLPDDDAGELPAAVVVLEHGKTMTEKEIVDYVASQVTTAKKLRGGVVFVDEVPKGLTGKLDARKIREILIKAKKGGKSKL
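Luminescence read by CCD imaging after purified firefly luciferase (10nM final) was added to substrate buffer holding 10uM D-luciferin and 10uM ATP, pH 7.5, pre-dosed with compound.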
HEK cytotox: cytotoxic compounds in HEK 293 cells. HEK 293 viability, ATP luminescence (CellTiter-Glo), 48-72 h. Potency, µM (doses to about 115 µM), usual class: inhibitors. 94,000 compounds, 6.6% hits. AID 1345083; further: nearly all actives have a fitted effect of over 60% in size
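qHTS cytotoxicity; HEK 293, 250 cells/well; compound pinned; 48 or 72 hr, 37 degree Celsius, 5% CO2, 95% humidity; CellTiter-Glo, 10 min RT; luminescence (ATP).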
Hits are given with their value; - = inactive; ? = inconclusive; . = no result given; ! = a repeat was not active. Unless noted, the call rests on the fitted dose curve; in most records, active means well fitted curve in the direction sought with a large enough effect; inconclusive means small, poorly fitted or top-dose-only effect, or another doubt; inactive means no such curve, though single readings can be large; an effect the other way counts as inactive or inconclusive.

SMILES	NPR1 antag	NIH3T3 tox	FLuc inh	HEK cytotox
Cn1ncc2c(C(=O)NCc3cccnc3)cc(-c3cccc(F)c3)nc21	.	?	.	79µM
Cc1ccccc1C(=O)N1CCC(n2cc(-c3nc(-c4ccccc4)no3)nn2)C1 (stereo not given)	7.9µM	?	?	?
Cc1ccccc1C(=O)N1CCC(C(=O)N2CCC(c3nc4ncccc4[nH]3)CC2)CC1	.	-	.	-
CNC(=O)[C@H]1C[C@]2(CCCCN(CCO)C2=O)N(C(=O)Nc2ccccc2)[C@H]1c1ccco1	.	?	.	-
O=C(NCc1ccccc1F)c1nc2sccn2c1-c1ccc(C(F)(F)F)cc1	.	?	.	31.6µM
Cc1ccccc1CN1CCc2nc(C(=O)Nc3ccccc3)oc2CC1	10µM	?	?	40µM
CN1C[C@@H](NC(=O)c2ccc(C(C)(C)C)cc2)C[C@H]1c1nc(-c2ccncc2)no1	-	?	?	71µM
C[S+](=O)([O-])N1CCc2nc(C3CC3)nc(-c3ccc(Cl)cc3)c2C1	.	31.6µM	.	?
CCCNC(=O)[C@@H]1Cc2cn(Cc3ccccn3)c3cccc(c23)[C@H](CC(C)C)N1	-	?	-	?
Cc1ccc(C(=O)NC2CCN(C(=O)N3CC4CC(C3)[C@H]3CCCC(=O)N3C4)CC2)cc1 (stereo not given in full)	-	-	-	-
CC(C)CN1C(=O)CCc2cc(NC(=O)c3ccc4c(c3)OCO4)ccc21	-	?	?	40µM
CN(c1ccccc1)c1ccc2c(n1)CN(Cc1ccc(F)cc1)C(=O)CO2	?	89µM	50µM	?
CC(=O)N1CCC(N2C(=O)c3c(c(C)nn3-c3ccccc3)C2C)CC1 (stereo not given)	.	?	.	-
Cc1cc(F)ccc1NC(=O)CN1C(=O)NC2(CCC(C(C)(C)C)CC2)C1=O (stereo not given)	-	40µM	-	?
O=C1Nc2ccccc2CN(CC2CCOCC2)C12CCNCC2	.	-	.	-
COc1cccc(-c2ccc(C(=O)NCCNC(=O)c3ccccc3F)cc2)c1	.	-	.	89µM!
CCOc1ccccc1CNC(=O)c1cc2n(n1)CC(c1ccc(Cl)cc1)OC2 (stereo not given)	-	?	-	25µM
CCC(=O)N(C1CCOCC1)C1CCN(S(=O)(=O)c2ccc(F)c(F)c2)CC1	-	-	-	-
COC(=O)c1cc2n(n1)CCCN(C(=O)c1ccc(OC)nc1OC)C2	-	-	-	-
CCCNC(=O)Cc1ccc(N(Cc2ccccc2)C(=O)c2ccco2)cc1	-	?	-	?
Cc1c(-c2ccc(F)cc2)[nH]c2ccc(CNC(=O)c3cnn(C)c3)cc12	?	?	25.1µM	39.8µM
COC1CCN(c2cc(-c3ccccn3)nc3c(C)noc23)CC1	-	?	-	63µM
Cc1c(-c2ccccc2F)[nH]c2ccc(CNC(=O)CCN3CCCO3)cc12	-	?	15.8µM	?
COc1ccc(-c2cc(N3CCCN(C(=O)Cc4c[nH]c5ccccc45)CC3)n[nH]2)cc1	-	?	-	?
COc1cc(NC(=O)c2ccc3c(c2)N(C)C2CCCCN2C3=O)cc(OC)c1OC (stereo not given)	-	31.6µM	-	?
SMILES	NPR1 antag	NIH3T3 tox	FLuc inh	HEK cytotox
O=C([C@H]1C[C@H](Oc2ccccc2)CN1C(=O)C1CCC1)N1CCOCC1	-	-	-	-
COc1ccc(OC)c(NC(=O)CCC[C@@H]2[C@H]3CCCN4CCC[C@@H](CN2C)[C@@H]34)c1	-	-	-	-
CC1=C(C(=O)OC(C)C)C(c2ccccc2Cl)CC(=O)N1Cc1cccc(F)c1 (stereo not given)	-	?	-	32µM
O=C1CC2(CCN(Cc3ccc(C(F)(F)F)cc3)CC2)Oc2ccccc2N1	-	?	-	44.7µM
Cc1ccc(-c2cn3cc(C(=O)NCc4ccccn4)nc3s2)cc1	.	?	.	79.4µM
C[C@@]12CO[C@@H](Cc3ccccc3)O[C@@H]1CC[C@]1(C)C2CC[C@@H](O)[C@H]1CC(=O)NCc1cc(F)cc(F)c1 (stereo not given in full)	-	39.8µM	-	39.8µM
CCOC(=O)C1(Cc2cccc(Cl)c2)CCCN(C(=O)c2csc(C(C)=O)c2)C1 (stereo not given)	-	-	?	39.8µM
Cc1ccc(-c2cc3c(=O)n(CCNC(=O)C4CCCCC4)ccn3n2)cc1C	-	-	0.63µM	-
CCCN1Cc2ccccc2NC(=O)C12CCNC2 (stereo not given)	.	-	.	-
O=S(=O)(c1cccs1)N1CC(c2noc(C3CCCN3CC3CC3)n2)C1 (stereo not given)	-	-	-	?
Cc1cccc(NC(=O)c2ccc3c(c2)N(C)C2CCCCCN2C3=O)c1 (stereo not given)	-	?	35.5µM	?
Cc1ccc(C2Cn3nnc(C(=O)N4CCN(C(=O)c5ccc(Cl)cc5)CC4)c3CO2)cc1 (stereo not given)	-	-	-	-
Cc1ccccc1-c1nc2cnccn2c1NCCC(=O)N(C)Cc1ccccc1	-	-	-	-
CCC(NCc1c(C(=O)N2CCCCCC2)nc2cc(C)ccn12)c1ccc(C)cc1 (stereo not given)	-	44.7µM	-	17.8µM
O=C(NCc1cccs1)C1CCCN(c2ccnc3ccnn23)C1 (stereo not given)	.	?	.	89µM
